Shown are actives, neighbours in structure and some others; about 2.4% of the full set was active somewhere.
PHOSPHO1 block: PubChem AID 1565. inhibition, % at 13.3 µM. Phosphoethanolamine/phosphocholine phosphatase (Homo sapiens), Q8TCT1. actives 1.1% (n = 290,000). recombinant PHOSPHO1, absorbance phosphatase assay; in the data active means inhibition above about 60%
PABP polyA inh: PABP poly(A) RNA binding inhibitors, primary screen, biochemical, fluorescence polarization, uHTS. Polyadenylate-binding protein 1 (Homo sapiens), P11940. calls only at 35 µM. actives 1% (n = 290,000). AID 2014, 2009;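 further: calls also rest on retests at 20 µM and on dose response follow-up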
Target sequence (P11940 whole entry, looked up): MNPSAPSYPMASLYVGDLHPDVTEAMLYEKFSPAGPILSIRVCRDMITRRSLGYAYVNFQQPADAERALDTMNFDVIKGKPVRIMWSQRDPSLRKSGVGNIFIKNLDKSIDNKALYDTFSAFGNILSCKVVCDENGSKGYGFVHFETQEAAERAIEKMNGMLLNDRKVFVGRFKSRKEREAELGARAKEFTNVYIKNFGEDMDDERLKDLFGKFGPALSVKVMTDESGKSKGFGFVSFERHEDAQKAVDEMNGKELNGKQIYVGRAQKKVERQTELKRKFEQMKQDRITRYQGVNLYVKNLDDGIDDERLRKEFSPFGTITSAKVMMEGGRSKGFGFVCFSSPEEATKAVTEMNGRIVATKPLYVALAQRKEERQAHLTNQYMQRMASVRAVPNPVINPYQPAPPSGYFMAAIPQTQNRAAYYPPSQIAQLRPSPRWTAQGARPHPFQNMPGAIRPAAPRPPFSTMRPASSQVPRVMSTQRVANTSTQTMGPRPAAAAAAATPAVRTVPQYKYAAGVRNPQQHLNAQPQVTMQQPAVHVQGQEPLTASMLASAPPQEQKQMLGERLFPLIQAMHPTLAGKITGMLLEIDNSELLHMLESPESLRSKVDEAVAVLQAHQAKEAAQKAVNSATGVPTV
eIF4H FP inh: human eIF4H binding inhibitors, primary screen, translation initiation inhibitor project, biochemical, uHTS, fluorescence polarization; AID 2012, 2009; inhibition, % at 35 µM; Eukaryotic translation initiation factor 4H (Homo sapiens), Q15056; eIF4H fluorescence polarization binding assay; actives 0.94% (n = 290,000);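 further: calls also rest on retests at 20 µM and on dose response follow-up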
PABP1 MLLE inh: inhibitors of PABP1 MLLE–PAM2 peptide binding, primary screen, biochemical, fluorescence polarization, FITC-PAM2, GST-MLLE; AID 588489, 2011; inhibition, % at 20 µM; actives 0.36% (n = 360,000); Polyadenylate-binding protein 1 (Homo sapiens), P11940; in the data active means inhibition above about 35%, passing the limit was not always enough
Efa HMGR inh: inhibitors of E. faecalis class II HMGR, primary screen, biochemical, Enterococcus faecalis; HMG-CoA reductase (Enterococcus faecalis, mvaE); purified E. faecalis HMGR, NADPH absorbance 340 nm kinetic; inhibition, % at 10 µM; actives 0.41% (n = 190,000); AID 1066, 2008;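 active means inhibition above a set limit, the median over all tested compounds plus 3 SD, cut at about 9.5% in these data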;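 further: enzyme runs in reverse so mevalonate oxidation gives rising NADPH absorbance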
Numbers stand for hits. Unless noted, how the calls were made is not given here.

For CC(C)(Oc1ccc(Cl)cc1)C(=O)N/N=C/c1cn[nH]c1-c1ccccc1 the results were PHOSPHO1 block inactive, PABP polyA inh inactive, eIF4H FP inh inactive, PABP1 MLLE inh inactive and Efa HMGR inh inactive.
Screening CC(C)COC(=O)C(C#N)c1nc2ccccc2nc1N1CCN(Cc2ccccc2)CC1 (configuration not stated) returned PHOSPHO1 block inactive, PABP polyA inh active, eIF4H FP inh 44, PABP1 MLLE inh inactive and Efa HMGR inh inactive.
For CCCCOC(=O)C(C#N)c1nc2ccccc2nc1N1CCN(Cc2ccc3c(c2)OCO3)CC1 (configuration not stated) the results were PHOSPHO1 block inactive, PABP polyA inh active, eIF4H FP inh 54, PABP1 MLLE inh inactive and Efa HMGR inh inactive.
For NS(=O)(=O)c1cccc2c1c([N+](=O)[O-])cc1nc(O)c(O)nc12 the results were PABP1 MLLE inh 38.
`CN(C)C(=O)c1cn(-c2ccc(Cl)cc2)c(=O)c2ccccc12` gave PHOSPHO1 block inactive, PABP polyA inh inactive, eIF4H FP inh inactive, PABP1 MLLE inh inactive and Efa HMGR inh inactive.
`CNC(=O)c1ccsc1NC(=O)CS(=O)(=O)c1ccc(Cl)cc1` gave PHOSPHO1 block 64 and PABP1 MLLE inh inactive.
CCCCC1=CC2=CC(=O)C(C)(OC(=O)CC)C(=O)C2=CN1CCc1ccc(Br)cc1 (configuration not stated) was read as PHOSPHO1 block inactive, PABP polyA inh inactive, eIF4H FP inh inactive and PABP1 MLLE inh inactive.
CC1(C)Cc2c(sc3c2c2ncnn2c2nnc(SCC(=O)NCc4ccco4)n32)CO1 was read as PHOSPHO1 block inactive, PABP polyA inh inactive, eIF4H FP inh inactive, PABP1 MLLE inh inactive and Efa HMGR inh inactive.
`Cc1nc(N2CCc3ccccc3C2)[nH]c(=O)c1Cc1ccccc1` gave PHOSPHO1 block inactive, PABP polyA inh inactive, eIF4H FP inh inactive, PABP1 MLLE inh inactive and Efa HMGR inh inactive.
Screening CCCSc1ncnc2sc(C)c(C)c12 returned PHOSPHO1 block inactive, PABP polyA inh inactive, eIF4H FP inh inactive, PABP1 MLLE inh inactive and Efa HMGR inh inactive.
CC(NC(=O)[C@H](C)N1C(=O)N2CCc3c([nH]c4ccccc34)[C@@]2(C)C1=O)c1ccccc1 (some centres not stated) was read as PHOSPHO1 block inactive, PABP polyA inh inactive, eIF4H FP inh inactive and PABP1 MLLE inh inactive.
`CC(=O)C(Sc1nn(C)c(=S)s1)C(=O)Nc1ccccc1` (configuration not stated) gave PHOSPHO1 block 98, PABP polyA inh inactive, eIF4H FP inh inactive, PABP1 MLLE inh inactive and Efa HMGR inh inactive.
`CC(NC(=O)/C(C#N)=C/c1ccc(OCC(=O)O)cc1)c1ccccc1` (configuration not stated) gave PHOSPHO1 block inactive, PABP polyA inh active, eIF4H FP inh inactive and PABP1 MLLE inh inactive.
For Cc1cc(=O)[nH]c(SCC(=O)NCc2ccco2)n1 the results were PHOSPHO1 block inactive, PABP polyA inh inactive, eIF4H FP inh inactive, PABP1 MLLE inh inactive and Efa HMGR inh inactive.
For O=C(CCc1nnc(CCCc2ccccc2)o1)NCCc1ccccc1 the results were PHOSPHO1 block inactive, PABP polyA inh inactive, eIF4H FP inh inactive, PABP1 MLLE inh inactive and Efa HMGR inh 15.4.
CC(=O)c1cc2c(cc1NS(=O)(=O)c1ccccc1)OCO2 was read as PHOSPHO1 block inactive, PABP polyA inh inactive, eIF4H FP inh inactive, PABP1 MLLE inh inactive and Efa HMGR inh inactive.
COc1ccc(OC)c(-n2c(-c3cc(-c4ccc(F)cc4)n[nH]3)n[nH]c2=S)c1 was read as PHOSPHO1 block 91, PABP polyA inh inactive, eIF4H FP inh inactive, PABP1 MLLE inh inactive and Efa HMGR inh inactive.
For O=C(O)CN1C(=O)/C(=C2\SC(=S)N(C(Cc3ccccc3)C(=O)O)C2=O)c2ccccc21 (configuration not stated) the results were PHOSPHO1 block inactive, PABP polyA inh inactive, eIF4H FP inh inactive and PABP1 MLLE inh 39.
Screening CCCCN(C(=O)CSCc1ccc(C)cc1)c1c(N)n(CCC)c(=O)[nH]c1=O returned PHOSPHO1 block inactive, PABP polyA inh inactive, eIF4H FP inh inactive and PABP1 MLLE inh inactive.
O=[N+]([O-])c1cccc(-c2ccc(C(=S)N3CCOCC3)o2)c1 was read as PHOSPHO1 block inactive, PABP polyA inh inactive, eIF4H FP inh inactive, PABP1 MLLE inh inactive and Efa HMGR inh inactive.
Screening CCOC(=O)c1ccc2c(c1)nc(SCC(=O)c1cc3ccccc3o1)n2CC returned PHOSPHO1 block 90, PABP polyA inh inactive, eIF4H FP inh inactive, PABP1 MLLE inh inactive and Efa HMGR inh inactive.
For Cc1nc2ccc(-c3ccccc3)cc2o1 the results were PHOSPHO1 block 79, PABP polyA inh inactive, eIF4H FP inh inactive, PABP1 MLLE inh inactive and Efa HMGR inh inactive.
Screening CCOC(=O)Cc1nn(Cc2ccccc2)c(=O)c2ccccc12 returned PHOSPHO1 block inactive, PABP polyA inh inactive, eIF4H FP inh inactive, PABP1 MLLE inh inactive and Efa HMGR inh 14.
For COC(=O)c1ccc2c(=O)n(NC(C)=O)c(=S)[nH]c2c1 the results were PHOSPHO1 block inactive, PABP polyA inh inactive, eIF4H FP inh inactive, PABP1 MLLE inh inactive and Efa HMGR inh inactive.
`CCc1nc2ccc(C(=O)N(C)Cc3ccccc3)cn2c1N(CC)CCN(C)C` gave PABP1 MLLE inh inactive.
For Cc1cc(/C=C2/C(=O)NN(c3ccccc3)C2=O)c(C)n1-c1cccc(O)c1 the results were PHOSPHO1 block inactive, PABP polyA inh inactive, eIF4H FP inh 62, PABP1 MLLE inh inactive and Efa HMGR inh inactive.
`CCn1cc(CN2CCC(n3nccc3NC(=O)c3ccc(OC)cc3)CC2)cn1` gave PHOSPHO1 block inactive, PABP polyA inh inactive, eIF4H FP inh inactive and PABP1 MLLE inh inactive.
For O=C(COc1ccc(Cl)cc1Cl)Nc1cccnc1 the results were PHOSPHO1 block inactive, PABP polyA inh inactive, eIF4H FP inh inactive, PABP1 MLLE inh inactive and Efa HMGR inh inactive.
Screening CN(C)CCCNCCCNC(=O)/C=N/O returned PHOSPHO1 block inactive, PABP polyA inh inactive, eIF4H FP inh inactive, PABP1 MLLE inh inactive and Efa HMGR inh inactive.
Screening COc1cccc(C(=O)N[C@@H](C)C(=O)N2CCC3(CC2)NCCc2[nH]cnc23)c1 returned PHOSPHO1 block inactive and PABP1 MLLE inh inactive.
`O=C(O)c1ccc(COc2ccccc2/C=C2/NC(=O)N(c3cccc(Cl)c3)C2=O)cc1` gave PHOSPHO1 block inactive, PABP polyA inh active, eIF4H FP inh 54, PABP1 MLLE inh inactive and Efa HMGR inh inactive.
`CCOC(=O)CSc1nc2cc(OC)ccc2cc1C#N` gave PHOSPHO1 block inactive, PABP polyA inh inactive, eIF4H FP inh inactive, PABP1 MLLE inh inactive and Efa HMGR inh inactive.
For Cc1ccc(Cn2cccc(NC(=O)NC3CCCCC3)c2=O)cc1 the results were PHOSPHO1 block 66.4, PABP polyA inh inactive, eIF4H FP inh inactive, PABP1 MLLE inh inactive and Efa HMGR inh inactive.
`COC(=O)c1ccsc1NC(=O)CN1CCN(c2ncccn2)CC1` gave PHOSPHO1 block inactive, PABP polyA inh inactive, eIF4H FP inh inactive and PABP1 MLLE inh inactive.
Cc1ccc(NC2OC(C(O)CO)C(O)C2O)cc1[N+](=O)[O-] (configuration not stated) was read as PHOSPHO1 block inactive, PABP polyA inh inactive, eIF4H FP inh 93, PABP1 MLLE inh inactive and Efa HMGR inh inactive.
